Where “and” joins values, the source holds several entries; their conditions need not be identical. Equal values may be shown once. Records with an inconclusive call do not appear. Calls of active or inactive are those of the source. The call rests on the fitted dose curve; in most records, active means well fitted cell-killing curve with a large enough effect; inconclusive means small, poorly fitted or top-dose-only effect, or effect the other way; inactive means no such curve, though single readings can be large or run the other way.
Tests used:
[1] = Quantitative High-Throughput drug screen in 47 multiple myeloma cell lines against the NCATS MIPE library collection: SKMM1_PLB cell viability assay (AID 1919863); conditions: SKMM1 myeloma viability, CellTiter-Glo ATP, 48 h; viability: active compounds read low; further: nearly all actives have a fitted effect of over 35% in size
Summary of the method: (§1)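 ATP-based CellTiter-Glo luminescence after 48 h drug exposure (37 °C, 5% CO2) of 500 myeloma cells per well. DMSO-only wells set 100% viability, media-only wells 0%; MIPE 4.0 library added by pin tool.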

[2] = Quantitative High-Throughput drug screen in 47 multiple myeloma cell lines against the NCATS MIPE library collection: U266_ATCC cell viability assay (AID 1919864); conditions: U266 myeloma viability, CellTiter-Glo ATP luminescence, 48 h; series mostly up to 45.8 µM; further: nearly all actives have a fitted effect of over 35% in size
Summary of the method: as §1

[3] = Quantitative High-Throughput drug screen in 47 multiple myeloma cell lines against the NCATS MIPE library collection: XG1_PLB cell viability assay (AID 1919866); conditions: CellTiter-Glo ATP, 48 h; series mostly up to 45.8 µM; further: nearly all actives have a fitted effect of over 35% in size
Summary of the method: as §1

[4] = Quantitative High-Throughput drug screen in 47 multiple myeloma cell lines against the NCATS MIPE library collection: RPMI8226_ATCC cell viability assay (AID 1919871); conditions: RPMI8226 myeloma viability, CellTiter-Glo ATP luminescence, 48 h; series mostly up to 45.8 µM; further: nearly all actives have a fitted effect of over 30% in size
Summary of the method: as §1

[5] = Quantitative High-Throughput drug screen in 47 multiple myeloma cell lines against the NCATS MIPE library collection: OPM2_DSMZ cell viability assay (AID 1919872); conditions: OPM2 myeloma viability, CellTiter-Glo ATP luminescence, 48 h; series mostly up to 45.8 µM; further: nearly all actives have a fitted effect of over 30% in size
Summary of the method: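 We plated 500 myeloma cells per well, pinned in MIPE 4.0 compounds, and incubated for 48 hours at 37C. ATP was then quantified with CellTiter-Glo, with DMSO and media-only wells defining 100% and 0%.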

[6] = Quantitative High-Throughput drug screen in 47 multiple myeloma cell lines against the NCATS MIPE library collection: XG6_PLB cell viability assay (AID 1919865); conditions: XG6 myeloma viability, CellTiter-Glo ATP luminescence, 48 h; series mostly up to 45.8 µM; further: nearly all actives have a fitted effect of over 40% in size
Summary of the method: as §1

[7] = Quantitative High-Throughput drug screen in 47 multiple myeloma cell lines against the NCATS MIPE library collection: VP6_DJ cell viability assay (AID 1919867); conditions: ATP luminescence, 48 h; series mostly up to 45.8 µM; further: nearly all actives have a fitted effect of over 40% in size
Summary of the method: as §1

[8] = Quantitative High-Throughput drug screen in 47 multiple myeloma cell lines against the NCATS MIPE library collection: PCM6_Riken cell viability assay (AID 1919870); conditions: CellTiter-Glo ATP, 48 h; series mostly up to 45.8 µM; further: nearly all actives have a fitted effect of over 30% in size
Summary of the method: as §1

[9] = Quantitative High-Throughput drug screen in 47 multiple myeloma cell lines against the NCATS MIPE library collection: UTMC2_PLB cell viability assay (AID 1919868); conditions: CellTiter-Glo ATP luminescence, 48 h; viability (% of DMSO control): at 45.8 µM (top of the series); further: nearly all actives have a fitted effect of over 55% in size
Summary of the method: as §1

[10] = Quantitative High-Throughput drug screen in 47 multiple myeloma cell lines against the NCATS MIPE library collection: PE2_PLB cell viability assay (AID 1919869); conditions: PE2_PLB myeloma cells viability, ATP luminescence, 48 h; series mostly up to 45.8 µM; further: nearly all actives have a fitted effect of over 35% in size
Summary of the method: as §1
Potency means the concentration at half of the fitted maximal effect.

CN(C)C(=O)c1ccc(S(=O)(=O)c2ccc(NC(=O)[C@@](C)(O)C(F)(F)F)c(Cl)c2)cc1
inactive: viability [1] 99.9% | Potency [2] | Potency [4] | Potency [5]
active: Potency [3] 3.32 µM

CC1(C)Cc2c(-c3ccccc3)c(-c3ccc(Cl)cc3)c(CC(=O)O)n2C1
active: Potency [1] 20.9 µM | Potency [2] 18.7 µM | Potency [6] 18.7 µM | Potency [3] 14.8 µM | Potency [7] 14.8 µM | Potency [5] 23.5 µM

Cc1ccccc1C(C(=O)NC1CCCC1)N(C(=O)Cn1cnc2ccccc21)c1cccc(F)c1 (configuration not stated)
inactive: Potency [6] | Potency [8]
active: Potency [1] 10.5 µM | Potency [2] 23.5 µM | Potency [3] 18.7 µM | Potency [7] 2.35 µM | Potency [4] 3.72 µM

COc1ccc(CC2=NN3C([C@@H](CCc4ccccc4)[C@@H](C)O)=NC(C)C3C(=O)N2)cc1OC (some centres not stated)
inactive: viability [1] 138% | Potency [2] | Potency [3] | Potency [8] | Potency [4] | Potency [5]

Cn1cnc2c(F)c(Nc3ccc(Br)cc3Cl)c(C(=O)NOCCO)cc21
inactive: Potency [9]
active: Potency [1] 1.18 µM | Potency [2] 5.26 µM | Potency [6] 0.418 µM | Potency [3] 0.0935 µM | Potency [7] 0.296 µM | Potency [10] 0.235 µM | Potency [4] 0.935 µM

Cc1c(CCOc2ccc(C(=O)O)cc2)c2cc(Cl)ccc2n1C(c1ccccc1)c1ccccc1
inactive: viability [1] 110% | Potency [6] | Potency [3]
active: Potency [2] 11.8 µM

O=C1[C@H](Cc2ccc(O)cc2)N2C(=O)CCN(C(=O)NCc3ccccc3)[C@H]2CN1Cc1cccc2ccccc12
active: Potency [1] 6.62 µM | Potency [6] 4.18 µM | Potency [3] 9.35 µM

OCCC#Cc1nc(-c2ccc(F)cc2)c(-c2ccncc2)n1CCCc1ccccc1
inactive: viability [1] 114% | Potency [2]
active: Potency [3] 18.7 µM | Potency [10] 20.9 µM

Cc1cn[nH]c1
active: Potency [1] 0.0662 µM | Potency [2] 0.662 µM | Potency [6] 0.296 µM | Potency [3] 1.05 µM | Potency [7] 0.0935 µM | Potency [8] 0.0833 µM | Potency [4] 0.118 µM | Potency [5] 4.18 µM

CC[C@H](Nc1ncnc2nc[nH]c12)c1nc2cccc(F)c2c(=O)n1-c1ccccc1
active: Potency [1] 16.6 µM | Potency [6] 13.2 µM

Cc1cc([C@@H](C)Nc2ccccc2C(=O)O)c2nc(N3CCOCC3)cc(=O)n2c1
active: Potency [1] 27 µM | Potency [6] 1.91 µM | Potency [3] 4.29 µM | Potency [7] 9.59 µM | Potency [9] 3.82 µM | Potency [5] 42.9 µM

Cc1ccc(NC(=O)c2cccc(C(C)(C)C#N)c2)cc1Nc1ccc2ncn(C)c(=O)c2c1
inactive: Potency [8]
active: Potency [1] 1.66 µM | Potency [2] 18.7 µM | Potency [6] 5.26 µM | Potency [10] 5.9 µM | Potency [5] 16.6 µM

COc1ccc(-c2ccc3c(N4CCOCC4)nc(N4C[C@@H](C)O[C@@H](C)C4)nc3n2)cc1CO
active: Potency [1] 1.66 µM | Potency [2] 0.332 µM | Potency [6] 0.59 µM | Potency [3] 0.187 µM | Potency [7] 0.296 µM | Potency [10] 0.833 µM | Potency [8] 1.48 µM | Potency [4] 0.0935 µM | Potency [5] 1.18 µM

Oc1ccc(C2CNCCc3c2cc(O)c(O)c3Cl)cc1 (configuration not stated)
inactive: viability [1] 103% | Potency [2] | Potency [3] | Potency [10] | Potency [4] | Potency [5]

CO[C@@H]1[C@H](N(C)C(=O)c2ccccc2)C[C@H]2O[C@]1(C)n1c3ccccc3c3c4c(c5c6ccccc6n2c5c31)C(=O)NC4
active: Potency [1] 8.33 µM | Potency [2] 3.72 µM | Potency [6] 0.372 µM | Potency [3] 0.935 µM | Potency [7] 0.418 µM | Potency [10] 0.59 µM | Potency [4] 7.43 µM | Potency [5] 3.72 µM

COc1ccccc1-c1cccc(-c2c(O)c3cc(C#N)c(Cl)cc3[nH]c2=O)c1
inactive: viability [1] 104% | Potency [2] | Potency [4] | Potency [5]
active: Potency [6] 34 µM | Potency [7] 21.5 µM

CS(=O)(=O)Oc1ccc2c(NC(N)=O)c(C(=O)c3ccc(Cl)cc3Cl)oc2c1
active: Potency [2] 11.8 µM | Potency [6] 16.6 µM | Potency [3] 20.9 µM | Potency [7] 9.35 µM | Potency [9] 16.6 µM | Potency [8] 20.9 µM
inactive: viability [1] 128% | Potency [5]

CC(C=CC1=C(C)CCCC1(C)C)=CC=CC(C)=CC(=O)O
active: Potency [1] 14.8 µM | Potency [2] 2.09 µM | Potency [6] 935 nM and 5.26 µM | Potency [3] 1.87 µM and 16.6 µM | Potency [10] 16.6 µM

— PubChem BioAssay (NCATS)
